# From PubChem BioAssay (NCATS)
# Records with an inconclusive call do not appear. Where a call stands in place of a potency, no number is given. A number with no mark means an inactive call. Activity calls are given as the source filed them. The call rests on the fitted dose curve; in most records, active means well fitted curve in the direction sought with a large enough effect; inconclusive means small, poorly fitted or top-dose-only effect, or another doubt; inactive means no such curve, though single readings can be large; an effect the other way counts as inactive or inconclusive.
# Tests used:
# [1] = test system: C33A; assay: Primary qHTS to identify gynecologic anti-cancer compounds using libraries of approved drugs and bioactive compounds (AID 1345084); details: Gynecologic cancer cell panel viability, ATPlite luminescence, 48 h; series mostly up to 57.5 µM; further: nearly all actives have a fitted effect of over 55% in size
# Procedure, shortened: (§1)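 In this quantitative HTS, cell killing is estimated from loss of ATP-dependent luciferase light. Cells see five compound concentrations over a 48 h exposure.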
# [2] = test system: CAOV3; assay: as above; details: Gynecologic cancer cell panel viability, ATPlite luminescence, 48 h; series mostly up to 57.5 µM
# Procedure, shortened: as §1
# [3] = test system: CASKI; assay: as above; details: Gynecologic cancer cell panel viability, ATPlite luminescence, 48 h; series mostly up to 57.5 µM
# Procedure, shortened: as §1
# [4] = test system: Es-2; assay: as above; details: Gynecologic cancer cell panel viability, ATPlite luminescence, 48 h; series mostly up to 57.5 µM
# Procedure, shortened: as §1
# [5] = test system: HeLa; assay: as above; details: Gynecologic cancer cell panel viability, ATPlite luminescence, 48 h; series mostly up to 57.5 µM
# Procedure, shortened: as §1
# [6] = test system: Hek293T; assay: as above; details: Gynecologic cancer cell panel viability, ATPlite luminescence, 48 h, control line for the selectivity index; series mostly up to 57.5 µM
# Procedure, shortened: as §1
# [7] = test system: JEG-3; assay: as above; details: Gynecologic cancer cell panel viability, ATPlite luminescence, 48 h; series mostly up to 57.5 µM
# Procedure, shortened: as §1
# [8] = test system: OV90; assay: as above; details: Gynecologic cancer cell panel viability, ATPlite luminescence, 48 h; series mostly up to 57.5 µM
# Procedure, shortened: as §1
# [9] = test system: PA-1; assay: as above; details: Gynecologic cancer cell panel viability, ATPlite luminescence, 48 h; series mostly up to 57.5 µM
# Procedure, shortened: as §1
# [10] = test system: SKOV3; assay: as above; details: Gynecologic cancer cell panel viability, ATPlite luminescence, 48 h; series mostly up to 57.5 µM
# Procedure, shortened: as §1
# [11] = test system: Tov-21-G; assay: as above; details: Gynecologic cancer cell panel viability, ATPlite luminescence, 48 h; series mostly up to 57.5 µM
# Procedure, shortened: as §1
# [12] = test system: Tov112D; assay: as above; details: Gynecologic cancer cell panel viability, ATPlite luminescence, 48 h; series mostly up to 57.5 µM
# Procedure, shortened: as §1
# [13] = Drug repurposing screens with cells derived from glioblastoma tumor samples (AID 1345199); details: GBM patient neurospheres viability, ATP luminescence, 48 h; further: nearly all actives have a fitted effect of over 40% in size; further: potency means the concentration at half of the fitted maximal effect
# Procedure, shortened: (§2)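 Four patient lines of CD133+ GBM neurospheres were screened at several concentrations; hits were retested in those lines plus three slower-growing GBM lines, using 48-hour treatment and ATP-based viability.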
# [14] = test system: astro; assay: as above; details: viability, ATP luminescence, 48 h; series mostly up to 45.9 µM
# Procedure, shortened: as §2
# [15] = qHTS assay to identify inhibitors of the type 1 interferon - major histocompatibility complex class I in skeletal muscle: Counter screen cell viability and HiBit confirmation (AID 1347412); details: iHSKM muscle cells + IFN-b, HiBiT or CellTiter-Glo, 24 h; Viability; at 45.9 µM (top of the series); further: nearly all actives have a fitted effect of over 60% in size
# Procedure, shortened: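 After 24 h with human IFN-beta (4 ng/ml) and compound titrations (top 46 uM final, 1:3, 12 points), HLA-B HiBit myoblasts were lysed for either Nano-Glo HiBiT luminescence or CellTiter Glo viability on paired plates.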
Structure (SMILES),Potency [1],Potency [2],Potency [3],Potency [4],Potency [5],Potency [6],Potency [7],Potency [8],Potency [9],Potency [10],Potency [11],Potency [12],"activity, negative = cell killing ([13]; at 45.9 µM (top of the series), tumour line B)","activity, negative = cell killing ([13]; at 45.9 µM (top of the series), tumour line D)","activity, negative = cell killing ([13]; at 46.1 µM (top of the series), tumour line C)",Potency ([13]; tumour line A),Potency [14],"activity change, negative = inhibition [15]"
Cc1ccc(C2(C(=O)N3CCC(n4nc(-c5ccccc5)oc4=O)CC3)CC2)cc1,inactive,inactive,inactive,inactive,inactive,inactive,inactive,inactive,inactive,inactive,inactive,inactive,,,,,,
C=C1CC[C@@H](O)[C@]2(C)CC[C@H]3C(=C)C(=O)O[C@@H]3[C@@H]12,inactive,inactive,inactive,inactive,inactive,inactive,inactive,inactive,inactive,inactive,inactive,inactive,,,,,,
CC(=O)O[C@@H]1CC2C(/C=C(\C)C(=O)[C@@]3(O)C[C@@H](C)[C@H](OC(=O)c4ccccc4)C3/C=C/1C)C2(C)C (stereo partly specified),inactive,inactive,inactive,inactive,inactive,inactive,inactive,inactive,inactive,inactive,inactive,inactive,,,,,,
O=C(Nc1ccc(Cl)cc1)c1ccccc1NCc1ccncc1,inactive,inactive,inactive,inactive,inactive,inactive,inactive,inactive,inactive,inactive,inactive,inactive,,,,,,
CCCC(CCC)C(=O)NCc1ccc2c(cnn2-c2ccccc2OC)c1,inactive,inactive,inactive,inactive,inactive,inactive,inactive,inactive,inactive,inactive,inactive,inactive,,,,,,
COC(=O)C[C@H]1C(C)(C)[C@H](OC(=O)c2ccccc2)C2CC3=C4CC(=O)O[C@@H](c5ccoc5)[C@]4(C)CCC3[C@@]1(C)C2=O (stereo partly specified),inactive,inactive,inactive,inactive,inactive,inactive,inactive,inactive,inactive,inactive,inactive,inactive,,,,,,
COc1ccnc(CS(=O)c2nc3cc(OC(F)F)ccc3[nH]2)c1OC (stereo unspecified),inactive,inactive,inactive,inactive,inactive,inactive,inactive,inactive,inactive,inactive,inactive,inactive,-14.8%,-24.9%,-12.9%,28.2 µM (active),inactive,
CCOc1ccc(-n2c([C@@H](C)N(Cc3cccnc3)C(=O)Cc3ccc(OC(F)(F)F)cc3)nc3ncccc3c2=O)cc1,inactive,inactive,inactive,inactive,inactive,inactive,inactive,inactive,inactive,inactive,inactive,inactive,,,,,,
C=C[C@]1(C)C[C@H](O)[C@H]2C(=C)C(=O)O[C@@H]2[C@H]1C(=C)CO,inactive,inactive,inactive,inactive,inactive,inactive,inactive,inactive,inactive,inactive,inactive,inactive,,,,,,
COC1CCN(C(=O)c2cc(Cc3n[nH]c(=O)c4ccccc34)ccc2F)CC1,inactive,inactive,inactive,inactive,inactive,inactive,inactive,inactive,inactive,inactive,inactive,inactive,,,,,,
CC(=O)O[C@]1(C(C)=O)CC[C@H]2[C@@H]3CCC4=CC(=O)CCC4=C3[C@@H](c3ccc(N(C)C)cc3)C[C@@]21C,inactive,inactive,inactive,inactive,inactive,inactive,inactive,inactive,inactive,inactive,inactive,inactive,,,,,,
CC(C)(Cc1nc(-c2ccc(O)cn2)no1)C(=O)NC1=C(C(=O)O)CCCC1,inactive,inactive,inactive,inactive,inactive,inactive,inactive,inactive,inactive,inactive,inactive,inactive,,,,,,
Cn1ncc2cc(-c3cnc(N)c(Cl)c3N3CCC4(CCNC4=O)CC3)ccc21,inactive,inactive,inactive,inactive,inactive,inactive,inactive,inactive,inactive,inactive,inactive,inactive,,,,,,5.32%
CCOC(=O)c1ccc(OCCC2CCN(c3ccc(C)nn3)CC2)cc1,inactive,inactive,inactive,inactive,inactive,inactive,inactive,inactive,inactive,inactive,inactive,inactive,,,,,,
C/C=C(\C)C(=O)O[C@H]1C[C@](C)(O)[C@H]2CC=C(C)[C@H]2[C@@H]2OC(=O)[C@H](C)[C@H]21,inactive,inactive,inactive,inactive,inactive,inactive,inactive,inactive,inactive,inactive,inactive,inactive,,,,,,
